Source: PubChem
HTR1E agonist: 5-HT1E receptor agonists, primary screen, cell-based, HTS; AID 574, 2007; 65,000 compounds, 0.69% hits; activation, % at 6 µM; 5-hydroxytryptamine receptor 1E (Homo sapiens), P28566; CHO 5-HT1E Ga15 NFAT-bla reporter, FRET; 0% DMSO wells, 100% control agonist wells;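 active means activation above a set limit, the screen-wide mean activation plus 3 SD, cut at about 8.5% in these data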;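 further: 100% = positive control agonist at 1 µM giving full maximal response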
HTR1E antagonist: 5-HT1E receptor antagonists, primary screen, cell-based, HTS; CHO 5-HT1E Ga15 NFAT-bla reporter, FRET, antagonist; inhibition, % at 6 µM; 65,000 compounds, 0.99% hits; AID 571, 2007;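 active means inhibition above a set limit, the mean inhibition across every tested compound plus 3 SD, cut at about 29% in these data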;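 further: signal is the 460 over 535 nm emission ratio of beta-lactamase substrate; 0% = agonist plus DMSO wells and 100% = wells without agonist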
5HT1a antag: human 5-HT1a receptor antagonists, primary screen, cell-based, CHO, Ga15 NFAT-bla reporter | 5-hydroxytryptamine receptor 1A (Homo sapiens), P08908 | CHO 5-HT1a Ga15 NFAT-bla reporter, antagonist mode | inhibition, % at 10 µM | 62,000 compounds, 0.68% hits | AID 612, 2007;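 active means inhibition above the mean of all tested compounds plus 3 SD, cut at about 43% in these data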;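 further: receptor stimulated by 5-CT agonist at 100 nM near EC80; beta-lactamase reporter measured by ratiometric fluorescence of a cleavable substrate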
Target sequence (P08908 whole entry, looked up): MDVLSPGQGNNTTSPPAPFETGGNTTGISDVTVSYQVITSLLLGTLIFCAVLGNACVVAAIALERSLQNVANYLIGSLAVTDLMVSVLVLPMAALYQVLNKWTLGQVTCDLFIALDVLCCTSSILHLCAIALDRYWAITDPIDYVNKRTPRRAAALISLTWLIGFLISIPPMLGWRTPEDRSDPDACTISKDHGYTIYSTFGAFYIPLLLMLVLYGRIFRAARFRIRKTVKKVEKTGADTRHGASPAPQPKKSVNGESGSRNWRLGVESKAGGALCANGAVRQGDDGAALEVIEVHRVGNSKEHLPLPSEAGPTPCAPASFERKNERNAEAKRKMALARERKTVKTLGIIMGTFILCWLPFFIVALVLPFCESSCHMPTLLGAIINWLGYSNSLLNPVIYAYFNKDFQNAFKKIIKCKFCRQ
HTR1A agonist: human 5-HT1a receptor agonists, primary screen, cell-based, CHO, Ga15 NFAT-bla reporter; CHO 5-HT1a Ga15 NFAT-bla reporter, FRET ratio; 0% basal, 100% maximal reference agonist; activation, % at 10 µM; 65,000 compounds, 0.56% hits; AID 567, 2006;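 active means activation above the screen-wide mean activation plus 3 SD, cut at about 19% in these data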;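 further: 0% = DMSO wells and 100% = 5-CT at EC100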
mHtt clearance: clearance of mutant huntingtin inclusions, primary screen, imaging, HeLa Exon1htt(103Q)mCFP, confocal imaging; 47,000 compounds, 0.42% hits; AID 853, 2007; aggregate imaging; zero = plate's median compound well; inhibition, % at 1.5 µM;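 active means inhibition of aggregate fluorescence above about 70%, also judged a hit by eye on the cell image, limit read from the data, passing the limit was not always enough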;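 further: cells exposed to compound for three days before fixation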
Numbers without * were called inactive; . = not tested or not shown. Sampled rows, rich in hits. Any-hit rate of the full collection: about 2.3%.

SMILES	HTR1E agonist	HTR1E antagonist	5HT1a antag	HTR1A agonist	mHtt clearance
CCn1c(=O)cc(SCC(=O)N2CCN(c3ccccc3OC)CC2)c2ccccc21	0	2	2	0	22
NS(=O)(=O)c1ccc(NC(=O)c2ccccc2C(=O)N2CCCCC2)cc1	-1	-4	-5	-1	.
CN1CCN(C2=C(Cl)C(=O)N(c3cccc(Cl)c3)C2=O)CC1	0	13	2	-3	.
CCc1c(C)nc2cc(-c3ccc(OC)c(OC)c3)nn2c1N1CCCC1	0	31*	15	1	.
O=C(Nc1cccc2cccnc12)c1cccnc1	-2	3	4	39*	.
CC(=O)c1ccc(NS(=O)(=O)c2cccc(C)c2)cc1	0	-1	0	-1	.
COC(=O)c1ccccc1NC(=O)NCc1ccc2c(c1)OCO2	-1	31*	17	17	-57
Cc1cccc(-n2c(C)cc(/C=N/n3cnnc3)c2C)c1	.	.	.	.	-3
CCC(C)C1C(C#N)=C(N)Oc2n[nH]c(C)c21 (stereo unspecified)	0	39*	14	-1	2
CCc1nnc(NC(=O)CCN2C(=O)c3ccccc3S2(=O)=O)s1	0	-3	-1	1	2
CC(C)[C@H](NC(=O)[C@@H]1CSCN1C(=O)OC(C)(C)C)C(=O)NCC1CCC(C(=O)O)CC1 (stereo partly specified)	0	0	-7	-3	76*
COc1cccc(OCC(O)CN2CCC(Cc3ccccc3)CC2)c1 (stereo unspecified)	1	-1	52*	9	.
COc1ccc(N2CCN(CC(O)c3c[nH]c4ccc(OC)cc34)CC2C)cc1 (stereo unspecified)	0	3	19	23*	-90
Cc1c(NC(=O)C(C)Sc2nc3ccccc3c(=O)n2CCO)c(=O)n(-c2ccccc2)n1C (stereo unspecified)	-1	-1	-15	-4	-6
COc1cccc(Nc2nc(=O)[nH]nc2C)c1	-1	13	1	-2	18
N#Cc1nc(COc2ccc(Cl)cc2)oc1NCc1ccc2c(c1)OCO2	-1	3	52*	-1	.
Cc1ccc(C)c(S(=O)(=O)NC(CCC(N)=O)C(=O)O)c1 (stereo unspecified)	0	2	-8	0	.
COc1ccccc1OCCn1c(C(C)O)nc2ccccc21 (stereo unspecified)	0	9	2	-2	4
CCCn1c(NCc2ccc(N(C)C)cc2)nc2ccccc21	1	-4	24	-6	-4
O=C(Nc1nc2ccccc2n1Cc1ccccc1)c1ccco1	0	-7	60*	-2	-2
COc1ccc(-n2c(SCC(=O)N3CCN(c4ccccc4)CC3)nc3c(c2=O)SCC3)cc1	1	-14	-15	2	.
CCCc1cc(C(=O)Nc2sc3c(c2C#N)CCC3)no1	0	-5	5	-3	82*
CCCCn1c(=N)n(CC(O)COc2ccccc2)c2ccccc21 (stereo unspecified)	-1	17	54*	-4	-54
COc1cccc(/C=N/n2c(C)c3c(C)nnc(C)c3c2C)c1O	0	7	3	-2	.
CCOC(=O)c1c(CN2CCCCC2)oc2ccc(OC)cc12	0	1	.	21*	-46
SMILES	HTR1E agonist	HTR1E antagonist	5HT1a antag	HTR1A agonist	mHtt clearance
Cn1nnc2cc(C(=O)N3CCN(c4ccccc4)CC3)ccc21	0	-4	3	-4	80*
N#C/C(=C(/O)CN1CCOCC1)c1nc2ccccc2s1	0	-6	-6	5	77*
CCOC(=O)N1CCC(NC(=O)Cn2nc(Cc3ccncc3)c3ccccc3c2=O)CC1	-1	-9	3	-1	24
O=C(C1CC1)N1CCN(C(c2ccccc2)c2ccccc2)CC1	.	.	.	.	14
CC1CCN(C(=O)CSc2nc3cccnc3n2C)CC1	-1	6	-12	89*	.
Clc1ccccc1OCCCCN1CCCC1	15*	4	17	-1	-20
O=C(Nc1ccc(Cl)c(Cl)c1)N(CCCN1CCOCC1)Cc1cccs1	.	.	.	.	8
CCc1cc(=O)oc2c(C)c(OCC(=O)N3CCCc4ccccc43)ccc12	.	.	.	.	28
O=S(=O)(NCc1ccc2c(c1)OCO2)c1cccc(S(=O)(=O)N2CCOCC2)c1	0	7	-15	-2	.
O=C(CN1CCN(c2ccccn2)CC1)Nc1ccc2ccccc2c1	0	-6	5	0	.
Cc1nc(Nc2ccc(F)cc2)[nH]c(=O)c1CCC(C)C	0	-8	52*	1	.
O=C(CN1CCC(NC(=O)c2cccc(F)c2)CC1)NCc1ccccc1F	-2	5	-7	27*	.
Cc1cc2ncn(S(=O)(=O)N3CCOCC3)c2cc1C	-1	-14	-5	-3	70*
CC12CCC(c3c(C(=O)Nc4nccs4)nn(-c4ccccc4)c31)C2(C)C (stereo unspecified)	1	-5	-1	-1	-8
CC1(C)CC(=O)C(C=Nc2cccnc2)=C(O)C1	0	33*	34	0	14
O=C(Cc1coc(-c2ccc(F)cc2)n1)N1CCOCC1	0	-1	6	0	.
N#Cc1nc(-c2cccc3ccccc23)oc1N1CCCCC1	1	-6	-16	1	17
CCCS(=O)(=O)c1nnnn1-c1cccc(OC)c1	-1	106*	109*	-11	.
CCOCCCn1c(=S)[nH]c2cc(C(=O)NCCOC)ccc2c1=O	16*	1	2	1	37
COc1ccccc1NC(=O)CSc1nnc(-c2ccncc2)n1CC1CCCO1 (stereo unspecified)	-1	-5	-15	37*	.
Cc1noc(C)c1COc1ccc(C(=O)OC(C)C(=O)Nc2ccc(N3CCOCC3)cc2)cc1 (stereo unspecified)	120*	-6	1	-2	.
C=CCn1c(=O)c2ccccc2n2c(SCc3nc(N)nc(Nc4ccccc4C)n3)nnc12	0	30*	-46	0	.
[O-][N+]1=C2CCC/C(=N\O)C2=NC12CCCCC2	0	-3	-9	-4	.
C=C(C)C(=O)OC1(C(F)(F)F)Oc2cc(C)ccc2NC1=O (stereo unspecified)	.	.	.	.	12
Cc1ccc(C(=O)Nc2nc3ccccc3c(=O)s2)cc1	0	-5	67*	-2	.
COc1ccc(OC)c(NC(=O)CSc2nnnn2-c2ccc3c(c2)OCO3)c1	0	-6	44*	0	-39
COc1ccc(CC(=O)Nc2c3c(nn2-c2cccc(C)c2C)CS(=O)C3)cc1OC (stereo unspecified)	-1	23	-10	1	-3
